Test [1] can be described thus: Primary qHTS for inhibitors of SARS-S pseudo-typed particle cell entry (AID 1479145). Note: nearly all actives have a fitted effect of over 45% in size. Note: potency is the fitted concentration of half-maximal effect. In general terms: Quantitative high-throughput screening tests each substance at several concentrations.
Test [2] in a line: Primary qHTS for Huh7 cytotoxicity: counterscreen for inhibitors of MERS-S pseudotyped particle cell entry (AID 1479147).
A short description of test [3]: Primary qHTS for Vero E6 cytotoxicity: counterscreen for inhibitors of SARS-S pseudo-typed particle cell entry (AID 1479150).
Test [4] is described as follows: Primary qHTS for inhibitors of MERS-S pseudo-typed particle cell entry (AID 1479149). Note: nearly all actives have a fitted effect of over 60% in size.
Test [5] is described as follows: Primary qHTS for inhibitors of La Crosse Virus (LACV) - induced cell death in SH-SY5Y cells (AID 1508616; active = well fitted inhibition curve with a large enough effect;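 note: top concentration of the series differs between compounds; higher means more rescue of cells from virus-induced death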). The method in brief:
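Screening measures cell viability in LACV-infected SH-SY5Y cultures. Compound was added before virus (0.01 MOI), and ATP was detected by luminescence 6 days later.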

Consider 36 compounds from PubChem BioAssay (NCATS).

Structures are written as SMILES. Results filed as inconclusive are left out. Values without a mark were called inactive. Activity calls are given as the source filed them. Unless noted, calls come from the whole dose curve.

With `CC(C)[C@H]1C(=O)N2CCC[C@H]2[C@]2(O)O[C@](NC(=O)[C@@H]3C[C@@H]4c5cccc6[nH]cc(c56)C[C@H]4N(C)C3)(C(C)C)C(=O)N12`, the Potency entry in test [1], in test [2] and in test [3] was “inactive” throughout.

Regarding `CC12CCC(CC1)C(C)(C)O2`, the Potency entry in test [2], in test [4] and in test [3] was “inactive” in each case.

As to `CCC(CC)(CNC(=O)CCCO)c1cccc(OC)c1`, the Potency entry in test [2] and in test [4] was “inactive” throughout.

On to `NC(N)=NC(=O)Cc1c(Cl)cccc1Cl`, for which the Potency entry in test [1], in test [2] and in test [3] was “inactive” in each case.

For the compound `CC(=O)N(CC(O)CO)c1c(I)c(C(=O)NCC(O)CO)c(I)c(C(=O)NCC(O)CO)c1I` (stereo not drawn), the Potency entry in test [2], in test [4] and in test [3] was “inactive” throughout.

With `O=C(OCC1(COC(=O)c2cccnc2)CCCC(COC(=O)c2cccnc2)(COC(=O)c2cccnc2)C1O)c1cccnc1`, the Potency entry in test [2], in test [4] and in test [3] was “inactive” throughout.

Take `CCN1CC(CCN2CCOCC2)C(c2ccccc2)(c2ccccc2)C1=O` (stereo not drawn): the Potency result in test [2], in test [4] and in test [3] was “inactive” throughout.

On to `C/C=C1\[C@H]2C=C(C)C[C@]1(N)c1ccc(=O)[nH]c1C2`, for which the Potency result in test [2], in test [4] and in test [3] was “inactive” in each case.

As to `C=C1[C@H](CO)[C@@H](O)C[C@@H]1n1cnc2c(=O)[nH]c(N)nc21`, the Potency entry in test [2], in test [4] and in test [3] was “inactive” in each case.

With `C=CCN1CCc2nc(N)sc2CC1`, the Potency result in test [2], in test [4] and in test [3] was “inactive” throughout.

On to `CCCCCN(CCCOC)C(=O)C(CCC(=O)O)NC(=O)c1ccc(Cl)c(Cl)c1` (stereo not drawn), for which the Potency result in test [2], in test [4] and in test [3] was “inactive” each time.

With `O=C(O)CCCCC1CCSS1` (stereo not drawn), the Potency entry in test [1], in test [4] and in test [3] was “inactive” throughout.

Turning to `COc1ccc2c(c1)c(CC(=O)OC/C=C(\C)CC/C=C(\C)CCC=C(C)C)c(C)n2C(=O)c1ccc(Cl)cc1`, the Potency result in test [2], in test [4] and in test [3] was “inactive” throughout.

Consider `OCc1ccc(Cl)cc1Cl`, for which the Potency entry in test [2], in test [4] and in test [3] was “inactive” throughout.

Turning to `COc1ccc(C(=O)NCc2ccc(OCCN(C)C)cc2)cc1OC`, the Potency entry in test [2], in test [4] and in test [3] was “inactive” each time.

On to `Cc1ccc(-c2ncc(Cl)cc2-c2ccc(S(C)(=O)=O)cc2)cn1`, for which the Potency result in test [2], in test [4] and in test [3] was “inactive” in each case.

On to `O=c1c(C2CC(c3ccc(-c4ccc(Br)cc4)cc3)Cc3ccccc32)c(O)sc2ccccc12` (stereo not drawn), for which the Potency in test [1] is 25.1 µM (active). The Potency entry in test [2] is “inactive”. The call in test [5] was inactive.

As for `CC(C(=O)O)c1ccc2c(c1)CC(=O)c1ccccc1S2` (stereo not drawn), the Potency entry in test [1], in test [2] and in test [3] was “inactive” each time.

As to `O=C(NC(Cc1cc(=O)[nH]c2ccccc12)C(=O)O)c1ccc(Cl)cc1` (stereo not drawn), the Potency entry in test [2], in test [4] and in test [3] was “inactive” each time.

On to `COc1cccc2c1C(=O)c1c(O)c3c(c(O)c1C2=O)C[C@@](O)(C(=O)CO)CC3OC1CC(N2CCOC(OC)C2)C(O)C(C)O1` (stereo partly drawn), for which the Potency result in test [1], in test [4] and in test [3] was “inactive” in each case. Further, the call in test [5] was inactive.

For the compound `CCCCC[C@H](O)/C=C/[C@@H]1[C@H]2C/C(=C/CCCC(=O)O)O[C@H]2C[C@H]1O`, the Potency result in test [2], in test [4] and in test [3] was “inactive” each time.

In the case of `CNC[C@H](O)c1cccc(O)c1`, the Potency result in test [2], in test [4] and in test [3] was “inactive” in each case.

Consider `NS(=O)(=O)c1cc(Cl)c(Cl)c(S(N)(=O)=O)c1`, for which the Potency entry in test [2], in test [4] and in test [3] was “inactive” throughout.

For the compound `CCOCCn1c(C2CCN(CCc3ccc(C(C)(C)C(=O)O)cc3)CC2)nc2ccccc21`, the Potency entry in test [2], in test [4] and in test [3] was “inactive” in each case.

Take `COc1cc(C(=O)NS(=O)(=O)c2ccccc2C)ccc1Cc1cn(C)c2ccc(NC(=O)OC3CCCC3)cc12`: the Potency entry in test [2], in test [4] and in test [3] was “inactive” each time.

`CO/N=C(/C(=O)N[C@@H]1C(=O)N2C(C(=O)[O-])=C(C[n+]3ccn4ncccc43)CS[C@H]12)c1nsc(N)n1`: the Potency entry in test [2], in test [4] and in test [3] was “inactive” each time.

For the compound `CCS(=O)(=O)CCn1c([N+](=O)[O-])cnc1C`, the Potency entry in test [2], in test [4] and in test [3] was “inactive” each time.

Consider `CC(=O)Nc1ccc(S(=O)(=O)Nc2cc(C)on2)cc1`, for which the Potency entry in test [2], in test [4] and in test [3] was “inactive” in each case.

Turning to `CO/N=C(/C(=O)N[C@@H]1C(=O)N2C(C(=O)OCOC(=O)C(C)(C)C)=C(C)CS[C@H]12)c1csc(N)n1`, the Potency entry in test [2], in test [4] and in test [3] was “inactive” in each case.

On to `NC1CCN(c2nc3c(cc2F)c(=O)c(C(=O)O)cn3-c2ccc(F)cc2F)C1` (stereo not drawn), for which the Potency entry in test [2], in test [4] and in test [3] was “inactive” each time.

On to `CN1C(C(=O)Nc2ccccn2)=C(O)c2sccc2S1(=O)=O`, for which the Potency entry in test [2], in test [4] and in test [3] was “inactive” in each case.

Turning to `CC(C)(C)NC[C@H](O)COc1cccc2c1CCCC2=O`, the Potency entry in test [2], in test [4] and in test [3] was “inactive” throughout.

`CC(C)[C@H](N)C(=O)OCC(CO)OCn1cnc2c(=O)[nH]c(N)nc21` (stereo partly drawn): the Potency entry in test [2], in test [4] and in test [3] was “inactive” each time.

Regarding `C[N+]1(C)[C@@H]2CC(OC(=O)[C@H](CO)c3ccccc3)C[C@H]1[C@@H]1O[C@@H]12` (stereo partly drawn), the Potency entry in test [2], in test [4] and in test [3] was “inactive” in each case.

Turning to `Cc1ccc(C(C)C)cc2c(C)ccc1-2`, the Potency entry in test [2], in test [4] and in test [3] was “inactive” throughout.

For the compound `CCCNC(C)C(=O)Nc1c(C)csc1C(=O)OC` (stereo not drawn), the Potency entry in test [2], in test [4] and in test [3] was “inactive” each time.
